Records with an inconclusive call do not appear. Active and inactive are the calls of the source. The call rests on the fitted dose curve; in most records, active means well fitted activation curve with a large enough effect; inconclusive means small, poorly fitted or top-dose-only effect; inactive means no such curve, though single readings can be large or run the other way.
biological target: Rap guanine nucleotide exchange factor 3 (Homo sapiens) (UniProt O95398); assay: Confirmatory qHTS for agonist of cAMP-regulated guanine nucleotide exchange factor 3 (EPAC1) (AID 1645881); conditions: EPAC1 Rap1B BODIPY-GDP exchange fluorescence; series mostly up to 154 µM; activation: at the top concentration;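 further: EPAC1 catalysed release of BODIPY-GDP from Rap1B seen as fluorescence loss; 100% = effect of cAMP agonist control; nearly all actives have a fitted effect of over 75% in size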
Sequence (O95398 whole entry, looked up): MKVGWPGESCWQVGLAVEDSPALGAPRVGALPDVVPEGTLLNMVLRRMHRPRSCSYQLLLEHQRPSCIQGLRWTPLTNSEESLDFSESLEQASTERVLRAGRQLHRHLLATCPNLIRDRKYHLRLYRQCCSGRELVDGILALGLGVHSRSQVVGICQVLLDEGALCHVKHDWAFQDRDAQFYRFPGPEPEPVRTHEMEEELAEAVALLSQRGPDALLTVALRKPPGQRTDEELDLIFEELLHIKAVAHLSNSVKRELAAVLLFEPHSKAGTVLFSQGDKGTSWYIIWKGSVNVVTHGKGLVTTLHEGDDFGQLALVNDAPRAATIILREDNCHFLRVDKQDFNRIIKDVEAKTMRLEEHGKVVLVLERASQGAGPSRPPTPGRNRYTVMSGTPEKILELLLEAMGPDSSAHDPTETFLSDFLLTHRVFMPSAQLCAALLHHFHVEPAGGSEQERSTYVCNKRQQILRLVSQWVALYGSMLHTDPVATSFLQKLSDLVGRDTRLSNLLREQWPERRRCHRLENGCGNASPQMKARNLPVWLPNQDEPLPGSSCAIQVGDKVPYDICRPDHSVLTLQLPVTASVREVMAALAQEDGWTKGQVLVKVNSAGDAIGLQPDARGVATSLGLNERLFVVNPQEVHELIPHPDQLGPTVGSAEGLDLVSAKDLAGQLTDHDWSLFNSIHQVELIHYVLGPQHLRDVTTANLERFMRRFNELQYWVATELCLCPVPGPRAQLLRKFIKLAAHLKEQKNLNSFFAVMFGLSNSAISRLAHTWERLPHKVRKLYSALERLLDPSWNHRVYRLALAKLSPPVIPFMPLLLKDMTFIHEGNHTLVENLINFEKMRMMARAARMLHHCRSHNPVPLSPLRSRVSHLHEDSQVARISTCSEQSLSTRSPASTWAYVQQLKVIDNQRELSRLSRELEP

activation, inactive:
CC(C)=CCc1c(O)cc2oc3c(CC=C(C)C)c(O)c(O)c(CC=C(C)C)c3c(=O)c2c1O -25.2%
COc1ccc(C(C#N)N2CCC(c3ccccc3)=N2)cc1OC (stereo not given) 13.8%
O=C(CS(=O)(=O)c1ccccc1)c1cc2ccccc2oc1=O 8.95%
Cn1c2c(c3ccccc31)CCN1CCC[C@]21c1ccccc1 17.6%
CCCCN(C(=O)c1ccc2c(c1)OCO2)c1ccccc1 20.8%
COc1cc(/C=C2\COC/C(=C\c3ccc(O)c(OC)c3)C2=O)ccc1O 3.24%
Cc1nc2ccccc2c(=O)n1N(c1ccccc1)c1ccccc1 16%
Cc1cc(C)c2nc(N3C(=O)C(O)=C(C(=O)c4ccco4)C3c3ccc(O)cc3)sc2c1 (stereo not given) -37.1%
CC(C)C(NC(=O)c1ccccc1)C(=O)OCn1nnc2ccccc2c1=O (stereo not given) 10.9%
O=c1[nH]nc(CNc2ccc(O)cc2)c2ccccc12 10.3%
CCCCOc1ccc(NS(=O)(=O)c2ccc(-n3cnnn3)cc2)cc1 13.8%
Cc1ccc(CC#N)c(-c2c(CC#N)ccc(C)c2C)c1C 1.4%
COc1ccc(-c2csc(NC(=O)c3ccccc3NS(=O)(=O)c3ccc(F)c(F)c3)n2)cc1 -7.44%
Cc1ccc([N+](=O)[O-])cc1NC(=O)c1ccc(-c2ccccc2)cc1 -3.96%
COc1cc(/C=C2\C(=N)N3N=C(S(C)(=O)=O)SC3=NC2=O)cc(OC)c1OCCOc1ccccc1C -24%
O=C(Nc1cccc(Cl)c1N1CCOCC1)c1cccs1 25.7%
Cn1c(N)c(C(=O)COC(=O)C2(c3ccc(Cl)cc3)CCCC2)c(=O)n(C)c1=O 9.83%
COc1cc(/C=C2\C(=N)N3N=C(S(C)(=O)=O)SC3=NC2=O)ccc1OS(=O)(=O)c1ccc(C)cc1 -2.75%
O=C(Cc1ccc(F)cc1)Nc1ccccc1Sc1ccccc1 13.7%
N#Cc1c(C(F)(F)F)cc(-c2ccccc2)nc1SCc1nc(N)nc(N2CCOCC2)n1 14.9%
COC(=O)c1c(-c2ccc(OC)cc2)sc2ccc(OC)cc12 11.9%
Cc1cccc(C(=O)Oc2ccc(/C=N/NC(=O)c3cc(O)cc(O)c3)cc2)c1 16.2%
Cc1oc2c(c1C(=O)c1ccccc1)C(=O)C(=O)c1ccccc1-2 17.2%
CN1OC[C@@H]2CN(Cc3ccc(Cl)cc3)[C@H](c3ccc(-n4ccnc4)cc3)C[C@@H]21 6.28%
Cc1nc(-c2ccc(C(=O)Nc3cccc(Br)c3)cc2)cs1 12.4%
CCCc1nc2c3ccccc3ccn2c1CC(C)(C)C 0.911%
COc1ccc(NC(=O)c2cc(-c3ccco3)nc3ccccc23)cc1S(=O)(=O)N1CCOCC1 5.18%
CCCCn1nnnc1C(c1ccccc1)N1CCN(c2ccc(F)cc2)CC1 (stereo not given) 8.69%
CCSc1nc(-c2ccccc2)nc2c1CCCC2 1.43%
CCOC(=O)c1ccccc1NC(=O)COC(=O)C(Cc1c[nH]c2ccccc12)NC(C)=O (stereo not given) 8.46%
O=[N+]([O-])c1ccccc1O[C@@H]1O[C@H](CO)[C@H](O)[C@H](O)[C@H]1O -2.38%
COc1ccc(/C=C2\N=C(SC)N(c3ccccc3OC)C2=O)cc1 10.5%
COc1cc(/C=C2\C(=O)N(c3cccc(C(=O)O)c3)N=C2C)ccc1OCc1ccccc1 -8.9%
CCCCCCc1cc2cc(-c3nnc(-c4ccc(C)cc4)o3)c(=O)oc2cc1O 11.9%
COc1ccccc1N(CC(=O)Nc1ccc(Br)cc1F)S(=O)(=O)c1cccs1 9.62%
COc1ccc(C(=O)N/N=C/c2ccc3cccc(OCc4ccccc4)c3n2)cc1 13.9%
CC(C)NC(=O)c1sc(=S)n2c1[nH]c(=O)c1ccc(C(=O)NCCc3ccc(Cl)cc3)cc12 -7.63%
COCCN(C(=O)c1cc2c(s1)CCCCC2)c1c(N)n(Cc2ccccc2)c(=O)[nH]c1=O 4.66%
CCOc1ccc(-n2c(SCC(=O)Nc3ccc(F)cc3)nc3c([nH]c4ccccc43)c2=O)cc1 -0.12%
CCN(CC1COc2ccccc2O1)C(=O)CN1C(=O)NC(C)(c2ccc(C)cc2)C1=O (stereo not given) 6.79%
